In PubChem BioAssay (NCI):
“And” between values parts separate entries of the source, which are not always exact repeats. Equal entries are not always repeated. This is part of a sample that, as a whole, favours compounds with a hit. Of some 79,000 tested, about 15% had one in any assay. Some compounds were tested as several samples or in several runs, with calls that do not always agree. The source made the active and inactive calls. Rule as the data show it: active = growth inhibition above about 70%; inactive = the rest.

Tests used:
[1] = NCI Yeast Anticancer Drug Screen. Data for the rad50 strain (AID 155);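 also: 0% = growth of vehicle-only cultures of the same strain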; conditions: S. cerevisiae rad50 strain growth inhibition, stronger effect = higher value
How it was run: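 Relative growth inhibition (compound vs vehicle) was measured in yeast with a defined repair-gene alteration.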

[2] = NCI Yeast Anticancer Drug Screen. Data for the mec2-1 strain (AID 157); conditions: S. cerevisiae mec2-1 strain, stronger effect = higher value
How it was run: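 Mutant yeast (mec2-1) grown with compound; growth inhibition relative to vehicle control reported.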

[3] = NCI Yeast Anticancer Drug Screen. Data for the sgs1 mgt1 strain (AID 161);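 also: 0% = growth of cultures given vehicle only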; conditions: S. cerevisiae sgs1 mgt1 strain, stronger effect = higher value
How it was run: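 Compounds are added to genetically altered yeast, and growth is compared with cultures given vehicle alone to give percent inhibition.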

[4] = NCI Yeast Anticancer Drug Screen. Data for the cln2 rad14 strain (AID 165);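 also: 0% = growth equal to vehicle treated cultures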; conditions: S. cerevisiae cln2 rad14 strain, stronger effect = higher value
How it was run: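 Readout is yeast growth inhibition versus vehicle-treated controls, using a strain with cln2 and rad14 alterations exposed to compound.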

[5] = NCI Yeast Anticancer Drug Screen. Data for the mlh1 rad18 strain (AID 175); conditions: S. cerevisiae mlh1 rad18 strain growth inhibition, stronger effect = higher value
How it was run: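 Genetically defined yeast (DNA repair-deficient) exposed to compounds; growth inhibition determined relative to vehicle.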

[6] = NCI Yeast Anticancer Drug Screen. Data for the bub3 strain (AID 167); conditions: S. cerevisiae bub3 mutant strain, stronger effect = higher value
How it was run: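 Screening used yeast with an engineered genetic alteration affecting cell cycle control. Compound-exposed cultures were compared with vehicle cultures, and reduced growth was taken as inhibition.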

[7] = NCI Yeast Anticancer Drug Screen. Data for the wt2 strain (AID 169);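 also: 0% = growth of vehicle-treated yeast cultures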; conditions: S. cerevisiae wt2 strain growth inhibition, stronger effect = higher value
How it was run: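 Against vehicle-treated controls, the growth of yeast exposed to each compound was compared, and the inhibition was recorded.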

[8] = at 5.0 µM (retest, dose inferred, filed as 0.5)
[9] = at 50.0 µM (retest, dose inferred, filed as 5.0)

Measured: growth inhibition

CC(NC(=O)/C(C#N)=C/c1ccc2[nH]ccc2c1)c1ccccc1 (stereo not drawn)
active: [1]; [9] 94% | [1]; at 50.0 µM 86.2% | [2]; [9] 95% | [2]; at 50.0 µM 90% | [3]; [9] 93% | [3]; at 50.0 µM 88.8% | [4]; [9] 91% | [4]; at 50.0 µM 86.5% | [5]; [9] 96% | [5]; at 50.0 µM 86.3%
inactive: [1]; [8] 0% | [2]; [8] 1% | [3]; [8] 16% | [4]; [8] 7% | [5]; [8] -5%

CCOC(=O)C(Cc1ccccc1[N+](=O)[O-])C(=O)OCC
inactive: [1]; [8] -5% | [1]; [9] -33% | [1]; at 50.0 µM 5.4% | [2]; [8] -27% | [2]; [9] -5% | [2]; at 50.0 µM -3.7% | [4]; [8] 17% | [4]; [9] 10% | [4]; at 50.0 µM 7.75% | [6]; [8] 30% | [6]; [9] 3% | [6]; at 50.0 µM 44.6% | [5]; [8] 0% | [5]; [9] -22% | [5]; at 50.0 µM 20.5%

CCN(CC)CCNc1n[n+]([O-])c2cc([N+](=O)[O-])ccc2[n+]1[O-]
active: [1]; [9] 88% | [1]; at 50.0 µM 80.5% and 79% | [3]; [9] 76% | [3]; at 50.0 µM 73.5% and 71% | [5]; [9] 85% | [5]; at 50.0 µM 79.3% and 80.5%
inactive: [1]; [8] 31% | [2]; [8] 5% | [2]; [9] 48% | [2]; at 50.0 µM 58.8% and 52.6% | [3]; [8] 16% | [6]; [8] -7% | [6]; [9] 67% | [6]; at 50.0 µM 43.7% and 45.1% | [5]; [8] 24%

Oc1ccc(N=Nc2ccccn2)c(O)c1
-174% (inactive) and 98% (active): [1]; [8]
active: [1]; [9] 94% and 98% | [1]; at 50.0 µM 98.5% and 88.8% | [2]; [9] 97% and 99% | [2]; at 50.0 µM 98.5% and 90.5% | [4]; [9] 94% and 98% | [4]; at 50.0 µM 96% and 86.2% | [6]; [9] 96% | [6]; at 50.0 µM 97.5% and 89.8% | [5]; [9] 95% and 99% | [5]; at 50.0 µM 98.4% and 89%
-127% (inactive) and 100% (active): [5]; [8]
-53% (inactive) and 99% (active): [2]; [8]
inactive: [4]; [8] -66% and 42% | [6]; [8] -67% and 42%

CCCC1CCC(=C2C(=O)CCC2=O)O1 (stereo not drawn)
0.65% (inactive) and 91.2% (active): [4]; at 50.0 µM
-5.55% (inactive) and 92.7% (active): [3]; at 50.0 µM
inactive: [1]; [8] 6% | [1]; [9] 21% | [2]; [8] 2% | [2]; [9] 19% | [3]; [8] 9% | [3]; [9] 26% | [4]; [8] -2% | [4]; [9] 8% | [5]; [8] 15% | [5]; [9] 35%
-4.75% (inactive) and 90.7% (active): [1]; at 50.0 µM
-8.75% (inactive) and 92.2% (active): [2]; at 50.0 µM
-13.1% (inactive) and 90.8% (active): [5]; at 50.0 µM

Cc1cc2c(c(Br)c1O)Oc1c(cc(C)c(O)c1Br)C21OC(=O)c2ccccc21
inactive: [1]; [8] 52% | [2]; [8] 42% | [3]; [8] 55% | [4]; [8] 36%
active: [1]; [9] 98% | [1]; at 50.0 µM 90.7% | [2]; [9] 99% | [2]; at 50.0 µM 93% | [3]; [9] 99% | [3]; at 50.0 µM 92.6% | [4]; [9] 98% | [4]; at 50.0 µM 92.5% | [5]; [8] 77% | [5]; [9] 98% | [5]; at 50.0 µM 90%

Fc1ccc2nc3ccccc3nc2c1
inactive: [1]; [8] 3% | [1]; [9] 40% | [2]; [8] 5% | [2]; [9] 27% | [2]; at 50.0 µM 49.2% | [4]; [8] -6% | [4]; [9] 10% | [4]; at 50.0 µM 29.5% | [6]; [8] 5% | [6]; [9] 24% | [6]; at 50.0 µM 42.5% | [5]; [8] 2% | [5]; [9] 27%
active: [1]; at 50.0 µM 77.5% | [5]; at 50.0 µM 76.3%

COc1ccc(Cc2ccc(O)cc2)cc1
active: [1]; [9] 79% | [2]; [9] 88%
inactive: [1]; [8] 41% | [1]; at 50.0 µM 33.3% | [2]; [8] 40% | [2]; at 50.0 µM 27.8% | [3]; [8] -9% | [3]; [9] 47% | [3]; at 50.0 µM 52.8% | [6]; [8] -16% | [6]; [9] 49% | [6]; at 50.0 µM 30.9% | [7]; at 1.2 µM -12% | [7]; at 3.7 µM -8% | [7]; at 11.0 µM -9% | [7]; at 33.0 µM 6% | [7]; at 100.0 µM 11% | [5]; [8] 27% | [5]; [9] 54% | [5]; at 50.0 µM 28.8%

CC(C)CC(Nc1c(O)ccc2ccccc12)C(=O)O (stereo not drawn)
inactive: [1]; [8] 24% | [3]; [8] 17% | [4]; [8] 11% | [6]; [8] 15% | [5]; [8] 45%
active: [1]; [9] 98% | [1]; at 50.0 µM 98.8% | [3]; [9] 99% | [3]; at 50.0 µM 99.3% | [4]; [9] 99% | [4]; at 50.0 µM 72.7% | [6]; [9] 99% | [6]; at 50.0 µM 95.2% | [5]; [9] 99% | [5]; at 50.0 µM 99.3%

CS(=O)(=O)OCCN(CCOS(C)(=O)=O)c1ccc(C=Nc2ccc(-c3csc(Cc4ccccc4)n3)cc2)c(Cl)c1
active: [1]; [9] 95% | [1]; at 50.0 µM 71.2% | [2]; [9] 93% | [2]; at 50.0 µM 76.6% | [3]; [9] 83% | [3]; at 50.0 µM 71% | [6]; [9] 78% | [6]; at 50.0 µM 76% | [5]; [9] 94%
inactive: [1]; [8] 16% | [2]; [8] 7% | [3]; [8] -22% | [6]; [8] -35% | [5]; [8] 15%

CCOCc1ccccc1C(O)(c1ccc(OC)cc1)c1ccc(OC)cc1
active: [6]; at 50.0 µM 76.5% and 95.8% | [5]; at 50.0 µM 74% and 82.8%
33.4% (inactive) and 72.5% (active): [2]; at 50.0 µM
inactive: [1]; [8] 5% and 1% | [1]; [9] 2% and 1% | [2]; [8] 2% and 6% | [2]; [9] 9% and 11% | [4]; [8] 3% and 5% | [4]; [9] 3% and 7% | [6]; [8] 3% and 14% | [6]; [9] 33% and 61% | [5]; [8] 3% and 5% | [5]; [9] -26% and 41%
48.3% (inactive) and 78.8% (active): [1]; at 50.0 µM
67% (inactive) and 94.2% (active): [4]; at 50.0 µM

CCCCCCCCCCCCN1C(=O)[N+](C)(C)N=C1[O-]
active: [1]; at 50.0 µM 98.7% | [2]; at 50.0 µM 99.3% | [4]; at 50.0 µM 97.5% | [6]; at 50.0 µM 98.9% | [5]; at 50.0 µM 99.1%
inactive: [1]; [8] 6% | [1]; [9] 41% | [2]; [8] 4% | [2]; [9] 49% | [4]; [8] -4% | [4]; [9] 21% | [6]; [8] 4% | [6]; [9] 34% | [5]; [8] 4% | [5]; [9] 49%

CC(=O)c1c2ccccc2cc2ccccc12
68.4% (inactive) and 92.3% (active): [1]; at 50.0 µM
active: [1]; [9] 74% and 96% | [2]; [9] 88% and 98% | [2]; at 50.0 µM 79% and 96.5% | [4]; [9] 89% and 96% | [4]; at 50.0 µM 72.4% and 89.1% | [6]; [9] 95% and 97% | [6]; at 50.0 µM 79.5% and 95.6% | [5]; [9] 94% and 97% | [5]; at 50.0 µM 75% and 96.2%
inactive: [1]; [8] 7% and 61% | [2]; [8] 9% and 44% | [4]; [8] 12% and 49% | [6]; [8] 17% and 56% | [5]; [8] 9% and 46%

O=C1CSC(=S)N1c1ccc(Cl)c(C(F)(F)F)c1
active: [1]; at 50.0 µM 97.5% | [2]; at 50.0 µM 97.7% | [6]; at 50.0 µM 98.5% | [5]; [9] 95% | [5]; at 50.0 µM 98.3%
inactive: [1]; [8] -1% | [1]; [9] 36% | [2]; [8] 0% | [2]; [9] 11% | [4]; [8] -4% | [4]; [9] -10% | [4]; at 50.0 µM 58.4% | [6]; [8] -6% | [6]; [9] 56% | [5]; [8] 11%

Oc1ccc(Cc2ccccc2)cc1
active: [5]; at 50.0 µM 72.2%
inactive: [1]; [8] 1% | [1]; [9] 14% | [1]; at 50.0 µM 63.6% | [2]; [8] -3% | [2]; [9] 14% | [2]; at 50.0 µM 34% | [3]; [8] -4% | [3]; [9] 15% | [3]; at 50.0 µM 23.8% | [6]; [8] -2% | [6]; [9] 6% | [6]; at 50.0 µM 42.2% | [5]; [8] 2% | [5]; [9] 11%

N#CC1Sc2ccccc2N1C(=O)OCc1ccccc1 (stereo not drawn)
inactive: [2]; [8] 4% | [3]; [8] 11% | [4]; [8] 11% | [6]; [8] 20% | [5]; [8] 9%
active: [2]; [9] 86% | [2]; at 50.0 µM 86.8% | [3]; [9] 89% | [3]; at 50.0 µM 94% | [4]; [9] 82% | [4]; at 50.0 µM 81.2% | [6]; [9] 91% | [6]; at 50.0 µM 93.5% | [5]; [9] 90% | [5]; at 50.0 µM 91.8%

Clc1ccc(CNNCc2ccc(Cl)cc2)cc1
-9.95% (inactive) and 72.6% (active): [6]; at 50.0 µM
7.2% (inactive) and 78.7% (active): [1]; at 50.0 µM
active: [1]; [9] 85% | [3]; [9] 98% | [4]; [9] 72% | [6]; [9] 96% | [5]; [9] 94%
inactive: [1]; [8] -12% | [3]; [8] -2% | [3]; at 50.0 µM -3% and 58.5% | [4]; [8] -1% | [4]; at 50.0 µM -10.4% and 16.6% | [6]; [8] 46% | [5]; [8] -2% | [5]; at 50.0 µM 11.7% and 67.8%

NC(CSCc1ccccc1)C(=O)O (stereo not drawn)
inactive: [6]; at 50.0 µM -6% [middle of 4 runs] | [5]; at 50.0 µM 0.9% [middle of 4 runs]

OCC(O)C(O)C(O)C(O)CO (stereo not drawn) (tested in a mixture with another compound)
inactive: [3]; at 50.0 µM 0.35% [middle of 6 runs] | [5]; at 50.0 µM 13.2% [middle of 6 runs]
